This is part of a sample that, as a whole, favours compounds with a hit. Of some 83,000 tested, about 20% had one in any assay.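 Cell lines were cultured in 96-well plates, exposed to a single compound concentration, and assessed for percent growth 48 hours later.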 Values without a mark were called inactive. The source made the active and inactive calls. Rule for the calls: active = growth percent below 10; inactive = the rest.

Data on nine molecules can be found in PubChem BioAssay (NCI).

What all share (assay): NCI-60 one-dose screen, 48 h (100 = growth as untreated, 0 = no growth, -100 = all killed)
In one experiment the test system is HCT-15 colon. To be noted: 10 µM unless noted.
In the next experiment the test system is HT29 colon. To be noted: 10 µM unless noted.
Another experiment deals with SNB-75 CNS. To be noted: 10 µM unless noted.
A further experiment has as its system SNB-19 CNS. To be noted: 10 µM unless noted.
A further experiment concerns U251 CNS. To be noted: 10 µM unless noted.
In another experiment the test system is PC-3 prostate. To be noted: 10 µM unless noted.
The subject of another experiment is UACC-62 melanoma. As to conditions: 10 µM unless noted.
The test system of a further experiment is LOX IMVI melanoma. To be noted: 10 µM.
The test system of a further experiment is SK-MEL-28 melanoma. To be noted: 10 µM unless noted.
A further experiment has as its system SK-MEL-2 melanoma. As to conditions: 10 µM unless noted.
In the next experiment the test system is EKVX NSCLC. As to conditions: 10 µM unless noted.
Another experiment deals with SN12C renal. To be noted: 10 µM unless noted.
For another experiment, the system named is UO-31 renal. To be noted: 10 µM unless noted.
A further experiment deals with TK-10 renal. To be noted: 10 µM unless noted.
The next experiment has as its system ACHN renal. To be noted: 10 µM unless noted.
A further experiment deals with CAKI-1 renal. As to conditions: 10 µM unless noted.
In the next experiment the test system is A498 renal. As to conditions: 10 µM unless noted.
The subject of another experiment is CCRF-CEM leukemia. To be noted: 10 µM unless noted.

In the case of `Cc1cc(C)n(-c2ccc3nnc(-c4ccccc4)n3n2)n1`, the growth was 86.4% with HCT-15 colon; 115% in the experiment with HT29 colon; 94.4% with SNB-75 CNS; 98.3% in the experiment on SNB-19 CNS; 102% in the experiment on U251 CNS; 104% with PC-3 prostate. In addition, the growth is 99.9% in the experiment with UACC-62 melanoma; 77.3% in the experiment on LOX IMVI melanoma; 122% in the experiment on SK-MEL-28 melanoma; 114% in the experiment on SK-MEL-2 melanoma; 88.5% in the experiment with EKVX NSCLC; 94.2% in the experiment with SN12C renal. Moreover, the growth is -77.9% (active) in the experiment with UO-31 renal; 95% in the experiment on TK-10 renal; 104% in the experiment with ACHN renal; 74.7% in the experiment on CAKI-1 renal; 107% in the experiment with A498 renal; 112% in the experiment with CCRF-CEM leukemia.

With `CN1CCN(c2ccc(C(=O)/C=C/c3ccc(Br)cc3)cc2)CC1`, the growth in the experiment with HCT-15 colon was 8.41% (active); in the experiment on HT29 colon, 6.76% (active); with SNB-75 CNS it was 28.3%; in the experiment on SNB-19 CNS, 31.4%; in the experiment on U251 CNS, -75.7% (active); with PC-3 prostate, 34.4%. In addition, the growth is -9.44% (active) in the experiment on UACC-62 melanoma; -13.4% (active) with LOX IMVI melanoma; 37.7% in the experiment on SK-MEL-28 melanoma; 85.4% with SK-MEL-2 melanoma; 51.8% with EKVX NSCLC; 13.9% in the experiment on SN12C renal. In addition, the growth in the experiment with UO-31 renal is 18.8%; in the experiment with TK-10 renal it was 38.4%; in the experiment on ACHN renal, 30.8%; in the experiment with CAKI-1 renal, 30.8%; with A498 renal, 96%; with CCRF-CEM leukemia, 18.2%.

With `COc1ccc(C(=O)/C=C/c2cccnc2)cc1S(N)(=O)=O`, the growth in the experiment with HCT-15 colon was 4.61% (active); in the experiment with HT29 colon, 24%; with SNB-75 CNS, 64.2%; with SNB-19 CNS, 45.4%; in the experiment with U251 CNS it was 11.2%; in the experiment with PC-3 prostate, 78.4%. For the same molecule, the growth is 74.8% in the experiment on UACC-62 melanoma; -15.3% (active) in the experiment with LOX IMVI melanoma; 65.7% with SK-MEL-28 melanoma; 104% with SK-MEL-2 melanoma; 63.3% in the experiment on EKVX NSCLC; 37.7% in the experiment on SN12C renal. The growth was 28% with UO-31 renal; 66.8% with TK-10 renal; 50.7% in the experiment on ACHN renal; 52.6% with CAKI-1 renal; 103% in the experiment with A498 renal; 5.54% (active) in the experiment on CCRF-CEM leukemia.

`O=C(NNc1nc2cc(F)ccc2n2c(CN3CCCCC3)ccc12)c1cnccn1`: the growth is -52.4% (active) with HCT-15 colon; 8.19% (active) with HT29 colon; -9.76% (active) in the experiment on SNB-75 CNS; -8.81% (active) with SNB-19 CNS; -84.8% (active) in the experiment on U251 CNS; -18.3% (active) in the experiment on PC-3 prostate. Further, the growth is -35.2% (active) in the experiment with UACC-62 melanoma; -69.7% (active) in the experiment on LOX IMVI melanoma; -57.4% (active) in the experiment on SK-MEL-28 melanoma; -67.2% (active) in the experiment with SK-MEL-2 melanoma; 1.01% (active) in the experiment with SN12C renal; -72.2% (active) in the experiment on UO-31 renal. Also, the growth in the experiment on TK-10 renal was -92.7% (active); in the experiment on ACHN renal, -98.3% (active); in the experiment with A498 renal it was -87.9% (active); in the experiment on CCRF-CEM leukemia, -16.2% (active).

Regarding `O=C(NNc1nc2cc(F)ccc2n2c(C(=O)N3CCN(C4CC4)CC3)ccc12)c1ncccn1`, the growth in the experiment on HCT-15 colon is 10.5%; in the experiment with HT29 colon, 39%; with SNB-75 CNS, 73.3%; in the experiment with SNB-19 CNS, 30.7%; in the experiment on U251 CNS, 16.8%; in the experiment with PC-3 prostate it was 49%. Besides, the growth in the experiment on UACC-62 melanoma was 9.28% (active); in the experiment with LOX IMVI melanoma, 13.7%; in the experiment on SK-MEL-28 melanoma it was 30.8%; in the experiment on SK-MEL-2 melanoma it was 57%; in the experiment on EKVX NSCLC it was 22.8%; in the experiment with SN12C renal it was 27%. The growth is 14.8% with UO-31 renal; 30.2% in the experiment on TK-10 renal; 12.2% in the experiment with ACHN renal; 17.7% with CAKI-1 renal; 75.9% in the experiment on A498 renal; 13.4% in the experiment on CCRF-CEM leukemia.

Take `C[C@H]1CN(C(=O)c2ccc3c(NNC(=O)c4ccncn4)nc4cc(F)c(F)cc4n23)CCN1`: the growth with HCT-15 colon was 28.4%; in the experiment on HT29 colon, 36.6%; in the experiment on SNB-75 CNS, 65.3%; in the experiment with SNB-19 CNS, 30.1%; in the experiment on U251 CNS, 15.5%; in the experiment with PC-3 prostate, 38.7%. Also, the growth was 6.69% (active) with UACC-62 melanoma; 12.4% in the experiment with LOX IMVI melanoma; 31.1% in the experiment on SK-MEL-28 melanoma; 53.4% in the experiment with SK-MEL-2 melanoma; 24.1% in the experiment on SN12C renal; 13.6% in the experiment on UO-31 renal. Also, the growth in the experiment with TK-10 renal was 36.8%; in the experiment on ACHN renal, 8.98% (active); with CAKI-1 renal, 15.2%; in the experiment with A498 renal it was 50.3%; in the experiment with CCRF-CEM leukemia, 10.9%.

For `O=C(NNc1nc2cc(C(F)(F)F)ccc2n2cccc12)c1cnccn1`, the growth in the experiment with HCT-15 colon is -49.6% (active); in the experiment with HT29 colon, 2.58% (active); with SNB-75 CNS it was -69.4% (active); in the experiment with SNB-19 CNS, -56.6% (active); with U251 CNS, -95.5% (active); with PC-3 prostate it was -54.8% (active). The growth with UACC-62 melanoma was -41.1% (active); in the experiment on LOX IMVI melanoma, -67% (active); in the experiment on SK-MEL-28 melanoma, -36.8% (active); in the experiment with SK-MEL-2 melanoma, -73.1% (active); in the experiment with EKVX NSCLC, -83.2% (active); with SN12C renal, -59.9% (active). Moreover, the growth with UO-31 renal is -64.6% (active); in the experiment with TK-10 renal, -91.8% (active); in the experiment with ACHN renal, -97.5% (active); with CAKI-1 renal it was -87.6% (active); with A498 renal it was -92.7% (active); with CCRF-CEM leukemia, 6.27% (active).

`COc1ccc(C(=O)/C=C/c2ccccc2Br)cc1S(N)(=O)=O`: the growth with HCT-15 colon is -91.5% (active); with HT29 colon it was -17.2% (active); with SNB-75 CNS, 34.1%; in the experiment with SNB-19 CNS, 1.44% (active); in the experiment with U251 CNS it was -95.6% (active); with PC-3 prostate, 21%. For the same molecule, the growth is 34.4% in the experiment on UACC-62 melanoma; -89.9% (active) in the experiment with LOX IMVI melanoma; -27.7% (active) with SK-MEL-28 melanoma; 81.2% with SK-MEL-2 melanoma; -80.2% (active) in the experiment on EKVX NSCLC; -25.6% (active) in the experiment on SN12C renal. Moreover, the growth was -65.2% (active) in the experiment on UO-31 renal; 3.43% (active) in the experiment with TK-10 renal; -97% (active) in the experiment on ACHN renal; 11.8% in the experiment with CAKI-1 renal; 6.96% (active) with CCRF-CEM leukemia.

Turning to `O=C(Cn1c(/C=C/c2cccc([N+](=O)[O-])c2)nc2ccccc2c1=O)Nc1ccccc1`, the growth in the experiment with HCT-15 colon was 66.2%; in the experiment with HT29 colon, 71.1%; in the experiment with SNB-75 CNS, 70.1%; with SNB-19 CNS, 81.3%; with U251 CNS, 11.8%; with PC-3 prostate it was 78.4%. The growth in the experiment with UACC-62 melanoma is 50.9%; in the experiment on LOX IMVI melanoma it was 33%; in the experiment with SK-MEL-28 melanoma it was 85.4%; in the experiment on SK-MEL-2 melanoma, 87.7%; in the experiment with EKVX NSCLC, 79.6%; in the experiment on SN12C renal, 74.5%. The growth is 77.4% in the experiment with UO-31 renal; 109% with TK-10 renal; 43.9% in the experiment on ACHN renal; 80.2% in the experiment with CAKI-1 renal; 94.7% with A498 renal; 91.5% with CCRF-CEM leukemia.
